From PubChem BioAssay (NCI)
About 83,000 compounds went through this panel and 20% of them were active in at least one assay; those are over-represented in the sample as a whole.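 Growth was measured after 48 h exposure to one concentration of compound in 96-well plates. Values under 10 count as active.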 Active and inactive are the calls of the source.

Columns and labels:
Assay in all cases: NCI-60 one-dose screen, 48 h (100 = growth as untreated, 0 = no growth, -100 = all killed)
Details in all cases: 10 µM unless noted
[1] = test system: NCI-H23 lung
[2] = test system: NCI-H226 lung
[3] = test system: NCI-H322M lung
[4] = test system: HOP-62 NSCLC
[5] = test system: NCI-H460 lung
[6] = test system: HOP-92 NSCLC
[7] = test system: NCI-H522 lung
[8] = test system: A549/ATCC NSCLC
[9] = test system: 786-0 renal
[10] = test system: COLO 205 colon

Measured: growth

Cc1cccc(C)c1Nc1nnc(-c2ccc(F)cc2)o1
inactive: [1] 92.4% | [2] 96.1% | [3] 93.4% | [4] 107% | [5] 104% | [6] 95.5% | [7] 112% | [8] 104% | [9] 112% | [10] 100%

N#Cc1c(-c2ccc(F)cc2)c(C#N)c2c(C#N)c(N)nn2c1N
inactive: [1] 96.9% | [2] 82.2% | [3] 97.5% | [4] 81% | [5] 98.7% | [6] 76.9% | [7] 85.7% | [8] 92% | [9] 94.2% | [10] 98.4%

Cc1[nH]c2ncnc(Oc3ccc(NC(=O)Nc4ccc(Cl)c(C(F)(F)F)c4)cc3)c2c1C
inactive: [1] 56.7% | [2] 75.1% | [3] 69.6% | [4] 59.3% | [5] 36.1% | [6] 91.9% | [7] 25.3% | [8] 45.3% | [9] 84% | [10] 60.3%

NC(=O)C(O)(c1ccccc1)c1ccccc1
inactive: [1] 101% | [2] 99.2% | [3] 105% | [4] 91.6% | [5] 104% | [6] 83.2% | [7] 84.2% | [8] 91% | [9] 102% | [10] 115%

Cc1nn(-c2ccc(-c3ccc(OC(F)(F)F)cc3)cc2)c2nc(-c3ccccc3)nc(N)c12
inactive: [1] 97.7% | [2] 88.4% | [3] 86.4% | [4] 95.8% | [5] 83.2% | [6] 66.4% | [7] 83.7% | [8] 85.2% | [9] 93.8% | [10] 121%

C=CCn1c(SCC(=O)Nc2ccc(C(=O)/C=C/c3cc(OC)c(OC)c(OC)c3)cc2)nnc1-c1ccc(Cl)cc1
active: [2] -4.38% | [7] -13.1%
inactive: [1] 23% | [3] 56.1% | [4] 25% | [5] 22.9% | [6] 75% | [8] 28.9% | [9] 15.5% | [10] 31.9%

O=C(Nc1nc(-c2ccccc2)cs1)c1cc(-c2ccc(Br)cc2)nc2ccccc12
active: [6] 6.1%
inactive: [1] 51.6% | [2] 46.3% | [3] 81.5% | [4] 57.1% | [5] 31.3% | [7] 43.5% | [8] 36.5% | [9] 65.4% | [10] 56.2%

COc1cc(C2=N/C(=C\c3cc4ccccc4nc3Oc3ccccc3)C(=O)N2C(=N)N)cc(OC)c1OC
inactive: [1] 71% | [2] 18.7% | [3] 55.4% | [5] 52.1% | [6] 27.9% | [7] 60.3% | [8] 77.1% | [9] 28.6% | [10] 90.4%
active: [4] -0.576%

COc1ccc2c(c1)/C(=C1\S/C(=N/c3nnc(C)s3)NC1=O)C(=O)N2Cc1ccc(Cl)cc1
active: [5] 8.75%
inactive: [1] 34.5% | [2] 56.5% | [3] 49.9% | [4] 66.8% | [6] 26% | [7] 45.8% | [8] 36.2% | [9] 49.2% | [10] 79.9%

COc1ccc(C2CC(c3ccc(OC)cc3O)=NN2c2ccc(S(N)(=O)=O)cc2)cc1 (stereo not given)
inactive: [1] 65.6% | [2] 59.9% | [3] 59.4% | [4] 83.2% | [5] 14% | [6] 20.7% | [7] 34% | [8] 21.7% | [9] 38.5% | [10] 29.5%

O=C(NCc1ccccc1)c1ccc2c(c1)NC(=O)[C@@H]1CCCN21
inactive: [1] 90.6% | [2] 103% | [3] 92.8% | [4] 103% | [5] 94.7% | [6] 102% | [7] 91.3% | [8] 106% | [9] 95.9% | [10] 110%

COc1cc(C2=NNC(c3ccc(N(C)C)cc3)C2)cc(OC)c1OC (stereo not given)
inactive: [1] 36.1% | [2] 62.2% | [3] 46.2% | [4] 36.4% | [5] 10.5% | [6] 29.2% | [8] 24.5% | [9] 23%
active: [7] -6.25% | [10] 5.74%

COc1ccc2nc(-c3ccc(Cl)cc3)cc(C(=O)N3N=C(c4ccc(N)cc4)CC3c3ccccc3)c2c1 (stereo not given)
inactive: [1] 62% | [2] 63.8% | [3] 54% | [4] 42.5% | [5] 25.5% | [6] 58.9% | [7] 34.7% | [8] 46.9% | [9] 31.8% | [10] 42.3%

Cc1ccc(SC2c3ccc(C)cc3Oc3nc(N)c(C#N)c(N)c32)cc1 (stereo not given)
active: [7] -53.4%
inactive: [1] 82.8% | [2] 92.8% | [3] 104% | [4] 89.8% | [5] 101% | [6] 66.6% | [8] 101% | [9] 91.4% | [10] 62.8%

COc1cc2cc(c1Cl)N(C)C(=O)C[C@H](OC(=O)[C@H](C)N(C)C(=O)CCS)C[C@]1(C)O[C@H]1[C@H](C)[C@@H]1C[C@@](O)(NC(=O)O1)[C@H](OC)/C=C/C=C(\C)C2
active: [5] 7.39% | [6] 4.28% | [7] -31.2% | [10] -65.7%
inactive: [1] 23.2% | [2] 69.5% | [3] 42.8% | [4] 18.3% | [8] 16.3% | [9] 13.8%

Cc1cnc(SCc2ccc(Cl)cc2Cl)nc1Nc1ccc(Cl)c(Cl)c1
inactive: [1] 92.8% | [2] 101% | [3] 82% | [4] 93.4% | [5] 92.2% | [6] 76% | [7] 66.7% | [8] 78.2% | [9] 92.3% | [10] 117%

O=C1c2ccccc2C(=O)c2c1oc1c2c(=O)[nH]c2ccccc21
inactive: [1] 66% | [2] 78.5% | [3] 89.3% | [4] 119% | [5] 68.3% | [6] 71.4% | [7] 54.8% | [8] 97.2% | [9] 102% | [10] 109%

O=C1NC(SCc2ccc(F)cc2)=N/C1=C/c1cccc(OCc2ccc(Cl)cc2)c1
inactive: [1] 57.6% | [3] 50.3% | [4] 45.9% | [5] 11.8% | [6] 68% | [7] 67.5% | [8] 26.2% | [10] 55.3%
active: [2] -7.92% | [9] -33.3%

C=C(C)[C@@H]1CC[C@]2(C(N)=O)CC[C@]3(C)[C@H](CC[C@@H]4[C@@]5(C)CCCNC(C)(C)[C@@H]5CC[C@]43C)[C@@H]12
inactive: [1] 76.4% | [2] 86.3% | [3] 101% | [4] 91.4% | [5] 64% | [6] 65.4% | [7] 84.4% | [8] 65% | [9] 87.2% | [10] 69.3%

CCCCn1c2cc(OCc3cn(-c4ccc(Cl)cc4)nn3)ccc2c2ccnc(C)c21
active: [9] -10.3%
inactive: [1] 32.4% | [2] 52.3% | [3] 56.6% | [4] 41.2% | [5] 21.5% | [6] 36.9% | [7] 24.2% | [8] 42.1% | [10] 21.9%

COc1ccccc1C(=O)/C=C/c1cc2cccc(OC)c2[nH]c1=O
inactive: [6] 10.6% | [8] 21.4%
active: [1] -16.4% | [2] -22.1% | [3] 8.09% | [4] -8.85% | [5] -27.5% | [7] -72.7% | [9] 9.27% | [10] -49.7%

O=C(Nc1cccc(-c2cccc(F)c2)c1)C1CCN(Cc2cccc3cccnc23)CC1
active: [10] -81%
inactive: [1] 69.2% | [2] 71.5% | [3] 78.2% | [4] 63.8% | [5] 37% | [6] 44.2% | [7] 47.3% | [8] 71.9% | [9] 47.5%

O=C(/C(=C/c1ccc([N+](=O)[O-])cc1)SCc1ccc(Cl)cc1)c1ccc(F)cc1
active: [7] -1.33%
inactive: [1] 57% | [2] 66.7% | [3] 100% | [4] 68.7% | [5] 83.1% | [6] 80.3% | [8] 80.5% | [9] 76.9% | [10] 48.3%

S=C(Nc1ccccc1)c1ccccn1
inactive: [1] 87.5% | [2] 94.7% | [3] 101% | [4] 75.2% | [5] 100% | [6] 84.6% | [7] 74.4% | [8] 91.7% | [9] 96.5% | [10] 67.9%

O=c1c2ccccc2oc2ccc(OCCCCCCN3CCCCCC3)cc12
active: [10] -5.01%
inactive: [1] 39.2% | [2] 74.1% | [3] 74.3% | [4] 74.1% | [5] 35% | [6] 74.6% | [7] 46% | [8] 40.4% | [9] 27.1%

COCCOCCOCc1n(Cc2ccc3ccccc3n2)c2ccccc2[n+]1Cc1ccc2ccccc2n1
inactive: [1] 12.7% | [2] 37.9% | [3] 47.4% | [4] 20.8% | [5] 16.5% | [8] 39.4% | [9] 77.8%
active: [6] -22.1% | [7] -1.7% | [10] -31.4%
